From PubChem
Bfl-1 A1 inh – inhibitors of the anti-apoptotic protein A1, read as caspase activation; MEF A1-2A-BIM cells, Caspase-Glo 3/7 luminescence, 3 h; percent of clofoctol response, vehicle zero; caspase activation, % (no concentration beside the values); 330,000 compounds, 0.066% hits; AID 2462;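 active means over half of replicate activation scores above 10%, or exactly half above 10 with the replicate mean above 10; inconclusive means replicate mean below 10 yet half the replicates above 10; inactive means over half of replicates below 10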
Dyrk1A ADPGlo – inhibitors of rat Dyrk1A kinase. Q63470. ADP-Glo luminescence, NFATc1 peptide. inhibition, % at 12.5 µM. 310,000 compounds, 0.43% hits; in the data active means inhibition above about 50%;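 further: plate controls were vehicle with enzyme for no effect and no enzyme for full effect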
dFosB act – mouse delta FosB homodimer activation; P13346; 340,000 compounds, 0.99% hits; activation, % at 25 µM; purified delta FosB, TAMRA-CDK5 oligo fluorescence polarization; percent of positive-control signal above neutral wells;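 active means mean activation above about 17%, with every replicate also reaching it, limit read from the data, passing the limit was not always enough; inconclusive means only one of the two conditions met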
Target sequence (P13346 whole entry, looked up): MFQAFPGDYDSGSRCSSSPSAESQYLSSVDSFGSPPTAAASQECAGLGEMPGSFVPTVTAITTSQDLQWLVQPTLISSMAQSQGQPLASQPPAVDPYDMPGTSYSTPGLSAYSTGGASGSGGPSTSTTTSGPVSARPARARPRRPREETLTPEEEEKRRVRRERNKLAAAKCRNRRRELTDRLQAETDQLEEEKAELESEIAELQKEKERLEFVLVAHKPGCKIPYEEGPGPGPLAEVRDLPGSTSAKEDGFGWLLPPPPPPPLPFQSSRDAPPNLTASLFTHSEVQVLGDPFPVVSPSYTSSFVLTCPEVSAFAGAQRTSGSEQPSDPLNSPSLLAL
Beta2AR agonist – activates human beta-2 adrenergic receptor causing internalization. 340,000 compounds, 0.43% hits. P07550. response, % (concentration not given with the values). AID 504454. Am2.2-beta2AR cells, FAP receptor internalization, flow cytometry;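 active means response above a set limit, near 3 SD of response in nonfluorescent compounds, cut at about 42% in these data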
* = called active by the depositor; ? = inconclusive; · = not tested or not shown. Sampled rows, rich in hits. Any-hit rate of the full collection: about 1.6%.

SMILES	Bfl-1 A1 inh	Dyrk1A ADPGlo	dFosB act	Beta2AR agonist
COc1cccc(C(C)NC(=O)Cc2cccs2)c1 (stereo not drawn)	0	7	-5	2
Cc1ccc(N(C(=O)c2csnn2)C(C(=O)NC2CCCCC2)c2ccncc2)c(C)c1 (stereo not drawn)	3	-4	-5	14
Cc1ccc(S(=O)(=O)NC2=C(N3CCN(Cc4ccccc4)CC3)C(=O)c3ccccc3C2=O)cc1	0	·	-4	53*
O=C(O)CN1C(=O)/C(=C/c2ccc(N3CCCCC3)o2)SC1=S	1	7	86*	11
COc1ccccc1NC(=O)Cn1nnc(-c2ccccc2NC(=O)c2ccco2)n1	1	1	0	2
CCOc1cc(/C=C2/C(=O)ON=C2C)ccc1OCc1ccccc1	0	·	·	·
Fc1ccccc1NC(=S)N1CCN(C/C=C/c2ccccc2)CC1	0	-4	-5	56*
Clc1ccc2c(SCC3CO3)c3ccccc3nc2c1 (stereo not drawn)	·	·	0	82*
C=CC(=O)Nc1ccc(Nc2nc(NC3CCC(N(C)C)CC3)nc3c2ncn3C(C)C)cc1 (stereo not drawn)	1	93*	?	-1
O=C(Nc1ccccc1)c1ccc2c(c1)CCN2S(=O)(=O)c1ccccc1	0	5	2	9
Nc1nc(CN2CCCCCC2)nc(Nc2ccccc2)n1	0	0	-4	-4
O=C(Cc1ccccc1)Nc1ncnc2c1C(c1ccccc1)c1c(ccc3ccccc13)O2 (stereo not drawn)	-2	-5	0	7
O=C(CCN1C(=O)/C(=C/c2ccc(F)cc2)SC1=S)Nc1cccnc1	1	-3	19*	-8
Cc1cccc(C(=O)OCC(=O)Nc2ccccc2C(=O)NC2CC2)c1	0	·	-5	-8
Cc1ccc(C(=O)N/C(=C\c2cccs2)C(=O)NCCCN2CCOCC2)cc1	1	-7	-4	4
COc1cc2oc3ccc(C#Cc4ccccn4)cc3c(=O)c2cc1OC	1	-1	-12	71*
Cc1ccc(Oc2ccc(S(=O)(=O)N3CCOCC3)cc2C(N)=O)cc1C	0	3	-2	3
CCCN(C(=O)Cn1nc(C)c([N+](=O)[O-])c1C)c1c(N)n(Cc2ccccc2)c(=O)[nH]c1=O	1	-1	18*	3
Cc1ccccc1N1CCN(S(=O)(=O)CC23CCC(CC2=O)C3(C)C)CC1 (stereo not drawn)	0	3	-1	7
CCN1CCN(C(C)C(=O)NC2CCCCC2)CC1 (stereo not drawn)	1	-7	1	1
COc1ccc2[nH]c3c4c(ccc3c2c1)C(=O)C=CC4=O	·	-2	-16	61*
CC(C)(C)NC(=O)NC(=O)COC(=O)c1ccc2c(c1)S(=O)(=O)N=C1CCCCCN12	0	-3	-4	0
CCOc1cc(/C=C2/C(=O)ON=C2C)ccc1OCc1ccccc1F	0	1	-1	77*
CC(C)CN(C(=O)COC(=O)c1ccc(Br)o1)c1c(N)n(Cc2ccccc2)c(=O)[nH]c1=O	0	16	-4	-4
COc1ccc(-n2nc(C(=O)NCC(=O)Nc3ccccn3)c3ccccc3c2=O)cc1Cl	·	1	67*	20
SMILES	Bfl-1 A1 inh	Dyrk1A ADPGlo	dFosB act	Beta2AR agonist
Cc1ccc(NC(=O)c2ccccc2OCC(=O)Nc2ccccc2F)cc1S(=O)(=O)N(C)C	-1	-2	-12	25
O=C(CSc1cccc[n+]1[O-])NC1CCCCC1	8.3*	-2	3	-1
Cc1oc2c(c1C(=O)c1ccccc1)C(=O)C(=O)c1ccccc1-2	0	9	-8	98*
O=C(COC(=O)c1ccc(NS(=O)(=O)c2cccs2)cc1)Nc1nc2c(F)c(F)c(F)cc2s1	·	1	37*	-4
O=C(C#Cc1ccccc1)c1ccco1	-2	0	-8	82*
COc1ccc(NC(=O)c2cc([N+](=O)[O-])ccc2NC(=O)CNCc2ccccn2)c(OC)c1	1	0	-9	3
O=C(/C(=C/c1ccc(Cl)cc1)c1nc2ccccc2[nH]1)c1cccs1	2	8	-8	62*
COc1cccc(-c2sc3ccc(OC)cc3c2-c2ccc(OCCN3CCCC3)cc2)c1	·	19	-8	14
CCCCOc1ccc(/C=C/C(=O)OCC(=O)N2CC(=O)Nc3ccccc32)cc1OCC	-1	0	?	44*
Cc1nnc(SCC(=O)NC2CCCC2)n1C(C)C	-1	-3	0	-4
COc1cccc(CCNC(=O)CCc2nnc(Cc3cc(OC)ccc3OC)o2)c1	1	-1	-5	4
Cc1ccc(S(=O)(=O)c2cn(C)c3cc(N4CCN(C)CC4)c(F)cc3c2=O)c(C)c1	0	·	-6	3
COc1ccc(-n2c(SCC(=O)Nc3cc(C)on3)nc3c([nH]c4ccccc43)c2=O)cc1	0	9	9	2
Cc1nc(N2CCN(C)CC2)c2sc(=S)n(-c3ccccc3)c2n1	0	7	-7	-1
O=C(Nc1ccc(Cl)cc1)c1nc[nH]c1C(=O)NCCCNC(=O)c1[nH]cnc1C(=O)Nc1ccc(Cl)cc1	13*	·	·	·
CCOC(=O)c1ccc(-c2ccc(/C=N/NC(=O)CN(c3cccc(C)c3)S(C)(=O)=O)o2)cc1	17*	-1	1	12
COc1ccc(-c2nn(C)c3sc(C(=O)NCCN(C)C)cc23)cc1OC	0	2	51*	-8
CC(=C/C(=O)O)/C=C/c1ccc([N+](=O)[O-])cc1	-6	3	3	52*
Cc1ccc(CN(Cc2ccccc2)C(=S)Nc2ccccc2C)o1	0	-2	-1	-7
COC(=O)[C@H](CCSC)NC(=O)Nc1ccc(S(N)(=O)=O)cc1	0	1	6	-1
Cc1cc(C)c2c(c1)/C(=C/C(=O)c1ccc(Br)s1)C(=O)N2	0	-8	-10	65*
O=C(COc1ccccc1)N=C1SC2CS(=O)(=O)CC2N1c1cccc(F)c1 (stereo not drawn)	0	-5	-8	48*
Cc1nn(CC(=O)Nc2ccc3c(c2)nc2n3CCN(C3CCCCC3)C2)c(=O)c2ccccc12	0	·	27*	-11
Cc1ccc(S(=O)(=O)Nc2ccc(NC(=O)c3cccs3)cc2)cc1	-3	5	5	-4
Cc1ccc(NC2(C#N)CCCC2)cc1	·	-2	2	4
COc1cccc2sc(N(CCN(C)C)C(=O)/C=C/c3cccs3)nc12	2	·	-6	6
CC(C(=O)Nc1ccccc1F)N1CCN(C)CC1 (stereo not drawn)	0	·	·	·
O=C(O)CCS(=O)(=O)c1nc(-c2cccs2)cc(C(F)(F)F)n1	-1	8	-11	-8
COc1ccc2oc(C(=O)N3CCCc4ccccc43)c(C)c2c1	-4	6	-4	3
CC(=O)c1ccc(NC(=O)C2CCCN(S(=O)(=O)c3cccc4nonc34)C2)cc1 (stereo not drawn)	0	-5	-18	6
